For 37 compounds, outcome and AC50 results are on record in PubChem BioAssay (EPA / NIEHS).

Results filed as inconclusive are left out. Activity calls are given as the source filed them. The calls were made as follows: active = hit-call score of the fitted dose curve at least 0.9, where 1 is the maximum; inconclusive = response in the unintended direction; inactive = score below 0.9.

Retinoic acid receptor alpha (Homo sapiens), sequence (P10276 whole entry, looked up): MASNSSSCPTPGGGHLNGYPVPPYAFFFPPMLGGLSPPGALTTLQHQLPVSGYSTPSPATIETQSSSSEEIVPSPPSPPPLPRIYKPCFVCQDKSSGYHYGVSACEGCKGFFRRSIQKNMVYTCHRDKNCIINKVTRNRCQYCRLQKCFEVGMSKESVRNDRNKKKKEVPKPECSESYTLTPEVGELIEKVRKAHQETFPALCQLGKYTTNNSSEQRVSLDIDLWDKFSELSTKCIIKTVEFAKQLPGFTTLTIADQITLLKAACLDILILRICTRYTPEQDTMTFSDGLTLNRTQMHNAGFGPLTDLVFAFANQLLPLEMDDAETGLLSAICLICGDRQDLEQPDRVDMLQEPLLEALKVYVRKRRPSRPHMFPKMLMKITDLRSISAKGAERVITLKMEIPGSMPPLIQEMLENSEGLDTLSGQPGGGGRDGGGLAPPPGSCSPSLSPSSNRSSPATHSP

This assay concerns the target Retinoic acid receptor alpha (Homo sapiens) (UniProt P10276). The assay can be described thus: ATG_RARa_TRANS: Attagene TRANS-FACTORIAL HepG2 Assay for human Retinoic Acid Receptor alpha (RARa) (AID 2283005).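 As to AC50: potency for increased reporter signal meaning RARa activation over DMSO.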 The protocol:
ATG_TRANS is a cell-based, multiplexed-readout assay that uses HepG2, a human liver cell line, with measurements taken at 24 hours after chemical dosing in a 24-well plate.ATG_RARa_TRANS is one of 30 assay component(s) measured or calculated from the ATG_TRANS assay. It is designed to make measurements of mRNA induction, a form of inducible reporter, as detected with fluorescence intensity signals by Reverse transcription polymerase chain reaction (RT-PCR) and Capillary electrophoresis technology.Data from the assay component ATG_RARa_TRANS was analyzed into 1 assay endpoint. This assay endpoint, ATG_RARa_TRANS, was analyzed in the positive analysis fitting direction relative to DMSO as the negative control and baseline of activity. Using a type of inducible reporter, measures of mRNA for gain-of-signal activity can be used to understand the reporter gene at the transcription factor-level as they relate to the gene RARA. Furthermore, this assay endpoint can be referred to as a primary readout, because this assay has produced multiple assay endpoints where this one serves a reporter gene function. To generalize the intended target to other relatable targets, this assay endpoint is annotated to the nuclear receptor intended target family, where the subfamily is non-steroidal.
Human liver HepG2 cells are transiently transfected with multiple reporter transcription units (MRTUs) in 6-well plates using FuGene 6 reagent (Roche; 3 ml FuGene/1 mg DNA). The MRTU constructs are regulated by a cis-regulating element (promoter). […] A major difference between the CIS and TRANS system is that in CIS activities of endogenous TFs are measured, whereas the TRANS assay evaluates changes in activities of exogenous, chimeric NR-Gal4 proteins. […] At the end of 24 hour incubation, total RNA was isolated using TriZol reagent (Invitrogen). The isolated RNA is then reverse-transcribed using oligo(dT) primer and Mo-MLV reverse transcriptase (Invitrogen) with DNAse I (Ambion) treatment for 30 min. The one-tenth of the produced cDNA was amplified by PCR using Taq DNA polymerase (Invitrogen) and two reporter sequence-specific primers. The PCR products were fluorescently labeled by primer extension with 6-arboxyfluorescein (6-FAM) 5'-labeled reporter sequence-specific primer (2 min at 95 C, 20 s at 68 C and 10 min at 72 C) and these products were digested with 5U of HpaI (New England Biolabs) for 2h at 37 C. The fragments were purified using Qiaquick PCR columns (Qiagen), analyzed on an ABI 3130xL genetic analyzer (Applied Biosystems) with peak positions identified by using a set of X-rhodamine (ROX)-labeled MapMarker1000 molecular weight standards (BioVentures). The raw capillary electrophoresis data was processed using Attagraph software (Attagene).
Consider `Cc1cc(C2CC2)nc(Nc2ccccc2)n1`, for which the compound was classed as inactive. Still for that read-out and setting: under `CCCSP(=O)(OCC)SCCC` stands “inactive”; under `CN(C)NC(=O)CCC(=O)O`, “inactive”. Still for that read-out and setting: under `N#CSCSC#N` stands “inactive”; under `CSc1nc(NC(C)C)nc(NC(C)C)n1`, “inactive”. For the compound `FC(F)C(F)(F)OCC(Cn1cncn1)c1ccc(Cl)cc1Cl` (configuration not stated), the AC50 (in general, the concentration giving half of the maximal activity seen) is 13200 nM (active).

As to `CC(C)N(C(=O)SCC(Cl)=C(Cl)Cl)C(C)C`, the compound was called inactive. Still for that read-out and setting: under `C[N+]1(C)CCCCC1` stands “inactive”; under `CSc1nnc(C(C)(C)C)c(=O)n1N`, “inactive”; under `CCOP(=O)(SC(C)CC)N1CCSC1=O` (configuration not stated), “inactive”.

On to `CCCOCC(=Nc1ccc(Cl)cc1C(F)(F)F)n1ccnc1`, for which the concentration at half-maximal activity (AC50) was 1100 nM (active).

For the compound `Nc1nc(N)nc(NC2CC2)n1`, the result was inactive. Turning to `CC1=NNC(=O)N(/N=C/c2cccnc2)C1`, the outcome was inactive. Same read-out and setting: under `C#CCC1=C(C)C(OC(=O)C2C(C=C(C)C)C2(C)C)CC1=O` (configuration not stated) stands “inactive”; under `CCCCN(CC)c1c([N+](=O)[O-])cc(C(F)(F)F)cc1[N+](=O)[O-]`, “inactive”. For the compound `COc1cccc(C(=O)NN(C(=O)c2cc(C)cc(C)c2)C(C)(C)C)c1C`, the outcome was inactive.

On to `CC(Oc1cccc(Cl)c1)C(=O)O` (configuration not stated), for which the call was inactive. Take `CCOP(=S)(OCC)Oc1ccc2c(C)c(Cl)c(=O)oc2c1`: the AC50 was 2300 nM (active).

With `CCC(=O)Nc1ccc(Cl)c(Cl)c1`, the compound was called inactive. Same read-out and setting: under `CN(C)C(=O)Nc1cccc(C(F)(F)F)c1` stands “inactive”. As for `CCOP(=O)(NC(C)C)Oc1ccc(SC)c(C)c1` (configuration not stated), the result was inactive. On the same count and under the same terms, under `CCOC(=O)COc1cc(-c2nn(C)c(OC(F)F)c2Cl)c(F)cc1Cl` stands “inactive”. Consider `COP(=O)(OC)C(O)C(Cl)(Cl)Cl` (configuration not stated), for which the AC50 is 78900 nM (active). Consider `CC(=NC#N)N(C)Cc1ccc(Cl)nc1`, for which the compound was classed as inactive. Same read-out and setting: under `C#CC(C)(C)NC(=O)c1cc(Cl)cc(Cl)c1` stands “inactive”.

For `COP(=O)(OC)OC(Br)C(Cl)(Cl)Br` (configuration not stated), the compound was classed as inactive. As to `CNc1cnn(-c2cccc(C(F)(F)F)c2)c(=O)c1Cl`, the compound was called inactive. On to `CCOP(=S)(Oc1cnc(C(C)(C)C)nc1)OC(C)C` (configuration not stated), for which the compound was classed as inactive. For `O=C(O)c1cc(Oc2ccc(C(F)(F)F)cc2Cl)ccc1[N+](=O)[O-]`, the AC50 is 2900 nM (active). For the compound `CC(C1CC1)C(O)(Cn1cncn1)c1ccc(Cl)cc1` (configuration not stated), the compound was called inactive. Same read-out and setting: under `Nc1c(Cl)cc([N+](=O)[O-])cc1Cl` stands “inactive”; under `CCOP(=S)(OCC)SCCSCC`, “inactive”; under `O=[N+]([O-])c1cc(C(F)(F)F)c(Cl)c([N+](=O)[O-])c1Nc1ncc(C(F)(F)F)cc1Cl`, “inactive”. For the compound `CCCSP(=O)(OCC)Oc1ccc(Br)cc1Cl` (configuration not stated), the compound was classed as inactive. Take `C=C(C)[C@H]1Cc2c(ccc3c2O[C@@H]2COc4cc(OC)c(OC)cc4[C@@H]2C3=O)O1`: the result was inactive. For the compound `CON=C(C(=O)OC)c1ccccc1CON=C(C)c1cccc(C(F)(F)F)c1`, the call was inactive. Same read-out and setting: under `CCOP(=S)(OCC)OC(Cl)C(Cl)(Cl)Cl` (configuration not stated) stands “inactive”.
